# Measurements: the supplement of paper PMC9694430
# System: T1, LOC_OS04G38480-cb003
# T1 sequence (whole entry): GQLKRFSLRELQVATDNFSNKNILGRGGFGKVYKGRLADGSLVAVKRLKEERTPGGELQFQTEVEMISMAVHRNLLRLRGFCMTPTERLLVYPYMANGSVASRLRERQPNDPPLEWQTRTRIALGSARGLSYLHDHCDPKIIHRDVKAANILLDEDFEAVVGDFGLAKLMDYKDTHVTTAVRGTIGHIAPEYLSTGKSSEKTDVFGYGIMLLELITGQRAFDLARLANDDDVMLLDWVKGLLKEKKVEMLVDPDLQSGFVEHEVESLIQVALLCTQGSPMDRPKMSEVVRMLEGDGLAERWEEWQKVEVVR
# Assay: thermal shift delta Tm vs DMSO control; higher = stronger stabilization (binding)
# Settings: 12.5 µM; protein concentration 2 µM
# In short: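 Heating from 25°C to 95°C at 0.05°C/s, fluorescence was recorded for 19.5 μl wells of 2 μM E. coli-expressed, purified rice kinase domain in 100 mM potassium phosphate pH 7.5, 150 mM NaCl, 10% glycerol and 5 × SYPRO Orange with compound in DMSO. Boltzmann fits gave melting temperatures for this differential scanning fluorimetry assay. The shift reported is the mean of three replicates against the DMSO-only protein.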
# 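Further: purified Escherichia coli-expressed rice kinase domain construct.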
smiles,measurement,value
CC(C)(C)c1cc(C=C(C#N)C#N)cc(C(C)(C)C)c1O [Tyrphostin 9],thermal shift delta Tm,1.65 °C
COc1ccc(C[C@H]2NC[C@H](O)[C@H]2OC(C)=O)cc1 [Anisomycin],thermal shift delta Tm,0.22 °C
CC(C)(C)c1cc(C=C(C#N)C#N)cc(Br)c1O,thermal shift delta Tm,-0.82 °C
Cc1ccccc1-n1c(Cn2ncc3c(N)ncnc32)nc2cccc(C)c2c1=O,thermal shift delta Tm,-0.52 °C
COc1cc([C@@H]2c3cc4c(cc3[C@H](O)[C@H]3COC(=O)[C@@H]23)OCO4)cc(OC)c1OC [Picropodophyllin (PPP)],thermal shift delta Tm,0.78 °C
COc1ccc2c(c1)/C(=C/c1cnc[nH]1)C(=O)N2,thermal shift delta Tm,2.32 °C
COc1ccc(N(C(=O)Oc2c(C)cccc2C)c2ccnc(Nc3ccc(N4CCN(C)CC4)cc3)n2)c(OC)c1,thermal shift delta Tm,1.41 °C
O=c1[nH]c2ccc(Cl)cc2c(N[C@@H]2CN3CCC2CC3)c1-c1nc2ccccc2[nH]1,thermal shift delta Tm,2.51 °C
Cn1cc(C2=C(c3cn(C4CCN(Cc5ccccn5)CC4)c4ccccc34)C(=O)NC2=O)c2ccccc21,thermal shift delta Tm,2.44 °C
C/C(O)=C(\C#N)C(=O)Nc1cc(Br)ccc1Br,thermal shift delta Tm,1.9 °C
CCN1CCN(C(=O)Cc2ccc(Nc3ncc(F)c(Nc4ccc(C(=O)Nc5ccccc5Cl)cc4)n3)cc2)CC1 [Aurora A Inhibitor I],thermal shift delta Tm,3.38 °C
